Results as given in PubChem BioAssay.
Active and inactive are the calls of the source. Unless noted, no rule for the calls is given here.

Columns and labels:
[1] = liver-stage malaria parasite load reduction – cell-based, known kinase inhibitor set, luminescence, hepatoma host viability (AID 624392); conditions: Plasmodium liver stage in hepatoma cells, luciferase luminescence, concentration not given here; liver cell % of control: measured here: host liver cell viability; parasite % of control: stronger effect = lower value;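 also: infected cells incubated roughly two days before readout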
[2] = altered dexamethasone sensitivity, NF-kB reporter, cell-based, luciferase, IL-1B stimulus (AID 624486); conditions: IL-1B + dexamethasone, luminescence; percent of negative control (+Dex): actives lie on both sides, concentration not given here; z-score: measured here: IL-1B alone, no Dex;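 as to percent of negative control (+Dex): 100% = mean signal of vehicle control wells on the plate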
[3] = C. elegans survival during P. aeruginosa infection – whole organism (AID 651566);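 also: tested at 14 µM; sign flipped so higher z means a lower ratio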; conditions: C. elegans killed by P. aeruginosa, survival ratio
[4] = pro-inflammatory signaling induction in mouse macrophages – cell-based, murine, luminescence (AID 652131); conditions: murine macrophage pro-inflammatory reporter, stronger effect = higher value
[5] = target: Cellular tumor antigen p53 (Homo sapiens) (UniProt P04637); test: GFP-p53 level modulators in HPV16+ cells – imaging, known kinase inhibitor set, EGFP/DsRed ratio (AID 1053116); conditions: GFP-p53 stability, stronger effect = higher value; EGFP object count: measured here: GFP-p53 positive objects count;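 also: cells exposed to compounds for 24 h at 37 °C before reading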
[6] = inducers of IRF3 signaling, differentiated THP-1 – cell-based, PMA-stimulated THP-1, luminescence (AID 1053176); conditions: PMA-differentiated THP-1, IRF3 reporter luminescence; stronger effect = higher value
[7] = MELAS cybrid and Rieske KO viability enhancers – cell-based, MELAS cybrids, Rieske KO mouse fibroblasts, CellTiter-Glo, primary screen (AID 1508586;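 active = mean z-score across replicates of 1.96 or higher in either the MELAS or the Rieske mutant cell line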;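 also: z relative to plate mean and SD of compound and empty wells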); conditions: low glucose
[8] = MELAS cybrid survival, CellTiter-Glo 48 h, stronger effect = higher value
[9] = Rieske KO mouse fibroblast survival, CellTiter-Glo 72 h

Sequence of Cellular tumor antigen p53 (Homo sapiens) (P04637 whole entry, looked up): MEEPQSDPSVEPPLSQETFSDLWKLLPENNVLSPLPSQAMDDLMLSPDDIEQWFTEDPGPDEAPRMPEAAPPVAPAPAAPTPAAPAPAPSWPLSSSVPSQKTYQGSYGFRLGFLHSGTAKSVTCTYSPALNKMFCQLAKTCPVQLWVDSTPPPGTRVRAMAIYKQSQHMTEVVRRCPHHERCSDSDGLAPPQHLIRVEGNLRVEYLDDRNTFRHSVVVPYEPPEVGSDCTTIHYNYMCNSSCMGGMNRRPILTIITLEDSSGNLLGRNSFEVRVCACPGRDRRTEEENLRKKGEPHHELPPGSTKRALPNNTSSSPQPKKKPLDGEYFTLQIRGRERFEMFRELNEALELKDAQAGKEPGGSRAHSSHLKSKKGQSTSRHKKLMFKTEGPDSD

Row | Compound | liver cell % of control [1] [%] | parasite % of control [1] | percent of negative control (+Dex) [2] | z-score [2] | z-score [3] | z-score [4] | EGFP object count [5] | EGFP/DsRed ratio [5] | fraction signal [6] | z-score [7, 8] | z-score [7, 9]
1 | O=C1NC(=O)C(N2CCc3ccccc32)=C1c1ccc(Cl)cc1 | 86.6 | 138% (inactive) | 74% (inactive) | -1.47 | -1.35 (inactive) | -0.315 (inactive) | 4 | 0.106 (inactive) | -0.0285 (inactive) | -0.729 (inactive) | 0.357
2 | CCn1c(-c2nonc2N)nc2c(N3CCCC3)nccc21 | 90.8 | 137% (inactive) | 80.5% (inactive) | -0.655 | -0.89 (inactive) | 1.27 (inactive) | 3 | 0.0699 (inactive) | -0.004 (inactive) | 0.113 (inactive) | -0.0304
3 | CCOc1nccc2c1nc(-c1nonc1N)n2CC | 107 | 176% (inactive) | 86% (inactive) | -0.885 | 0.225 (inactive) | 0.153 (inactive) | 4.5 | 0.429 (inactive) | 0 (inactive) | -0.642 (inactive) | -0.113
4 | CS(=O)(=O)Nc1ccc(-c2ccc3c(NC(=O)C4CC4)n[nH]c3c2)cc1 | 98.9 | 96.9% (inactive) | 94% (inactive) | 0.82 | 0.39 (inactive) | -0.745 (inactive) | 3 | 0.0815 (inactive) | -0.009 (inactive) | 0.24 (inactive) | -0.0618
5 | CCN1CCC(CC(=O)NC2NNC3NNC(c4cccc(F)c4F)CC32)CC1 (centres undefined) | 80.9 | 32.2% (inactive) | 118% (inactive) | -0.095 | -0.285 (inactive) | 0.818 (inactive) | 25.5 | 0.256 (inactive) | -0.004 (inactive) | -0.762 (inactive) | -0.436
6 | Cc1ccc(O)cc1Nc1ccnc2ccc(S(C)(=O)=O)cc12 | 79.8 | 60.9% (inactive) | 60.5% (inactive) | -3.46 | 0.285 (inactive) | 0.671 (inactive) | 3 | 0.0595 (inactive) | -0.007 (inactive) | -0.116 | 3.87
7 | CC1=C(C(=O)Nc2cc(Cl)c3[nH]ncc3c2)C(c2ccc(C(F)(F)F)cc2)CC(=O)N1 (centres undefined) | 106 | 193% (inactive) | 73% (inactive) | -1.52 | -0.22 (inactive) | -0.455 (inactive) | 2 | 0.126 (inactive) | -0.01 (inactive) | -0.0142 (inactive) | -0.416
8 | COc1cccc(-n2nc(C)c3c(N/N=C(\C)c4ccncc4)ncnc32)c1 | 114 | 124% (inactive) | 100% (inactive) | 0.765 | 0.74 (inactive) | -0.201 (inactive) | 2 | 0.0826 (inactive) | -0.0005 (inactive) | -0.775 (inactive) | -0.494
9 | Nc1nc(-c2ccc(F)cc2)c(-c2ccc3ncccc3n2)s1 | 158 | 131% (inactive) | 85.5% (inactive) | 0.965 | -0.035 (inactive) | -0.162 (inactive) | 6 | 0.152 (inactive) | -0.002 (inactive) | 0.38 (inactive) | 0.128
10 | COc1ccc(-c2cc3c(N)ncnc3o2)cc1 | 106 | 203% (inactive) | 118% (inactive) | 2.92 | 0.775 (inactive) | 1.8 (inactive) | 6.5 | 0.215 (inactive) | -0.014 (inactive) | 1.14 (inactive) | 0.359
11 | CS(=O)(=O)Nc1cccc(-c2ccc3c(NC(=O)C4CC4)n[nH]c3c2)c1 | 89.6 | 233% (inactive) | 96% (inactive) | 0.535 | 0.185 (inactive) | -0.214 (inactive) | 7 | 0.137 (inactive) | -0.0065 (inactive) | -0.446 (inactive) | -0.47
12 | COc1c(C(N)=O)cc(-c2ccc(Cl)cc2)cc1-c1ccc(S(N)(=O)=O)cc1 | 100 | 180% (inactive) | 90.5% (inactive) | 0.135 | -0.43 (inactive) | 0.956 (inactive) | 4 | 0.128 (inactive) | -0.003 (inactive) | 0.239 (inactive) | 0.0436
13 | CCCN1CCC(Oc2cc(Nc3nc(Nc4cccc(F)c4C(N)=O)c4cc[nH]c4n3)c(OC)cc2Cl)CC1 | 60.5 | 168% (inactive) | 77.5% (inactive) | -0.445 | 0.48 (inactive) | -0.663 (inactive) | 67.5 | 0.575 (active) | 0.0095 (inactive) | 0.312 (inactive) | 0.375
14 | CCn1c(-c2nonc2N)nc2cncc(C(=O)NCCNC)c21 | 80.5 | 190% (inactive) | 89% (inactive) | -0.865 | 0.43 (inactive) | -0.531 (inactive) | 7 | 0.122 (inactive) | -0.011 (inactive) | 3 (active) | 0.0886
15 | COc1ccc(-c2nn3ncccc3c2-c2ccnc(Nc3ccc(Cl)c(C(F)(F)F)c3)n2)cc1 | 101 | 87.8% (inactive) | 98% (inactive) | 0.34 | -1.15 (inactive) | -0.74 (inactive) | 2.5 | 0.0806 (inactive) | -0.0025 (inactive) | 1.48 (inactive) | -0.347
16 | O=C(O[C@H]1CN[C@H](C#Cc2cc3ncnc(Nc4ccc5c(cnn5Cc5ccccc5)c4)c3s2)C1)N1CCOCC1 | 118 | 137% (inactive) | 58% (inactive) | -2.13 | 1.08 (inactive) | -0.862 (inactive) | 3 | 0.0849 (inactive) | -0.0115 (inactive) | 0.875 (inactive) | -0.356
17 | CCCN1CCC(c2ccc(Nc3nc(Nc4cc(F)ccc4C(N)=O)c4cc[nH]c4n3)c(OC)c2)CC1 | 73 | 355% (inactive) | 72% (inactive) | -1.46 | 0.62 (inactive) | -0.577 (inactive) | 22.5 | 0.237 (inactive) | -0.0085 (inactive) | -0.472 | 7.31
18 | CCn1c(-c2nonc2N)nc2ccccc21 | 97.5 | 113% (inactive) | 80% (inactive) | -0.405 | 0.585 (inactive) | 0.013 (inactive) | 3 | 0.0652 (inactive) | -0.0025 (inactive) | -0.294 (inactive) | -0.443
19 | NS(=O)(=O)c1ccc(NC2CC(c3ccc(O)c(F)c3)NN2)cc1 (centres undefined) | 113 | 139% (inactive) | 94.5% (inactive) | -0.075 | -1.04 (inactive) | -0.229 (inactive) | 2.5 | 0.101 (inactive) | 0.0025 (inactive) | -0.752 (inactive) | -0.137
20 | COc1cc(N2CCN(C(C)C)CC2)ccc1Nc1nc(Nc2ccc(F)cc2C(N)=O)c2cc[nH]c2n1 | 64.4 | 792% (inactive) | 70% (inactive) | -2.39 | 0.205 (inactive) | 0.179 (inactive) | 4 | 0.221 (inactive) | 0.001 (inactive) | 2.96 (active) | 7.03
21 | Nc1nonc1-c1nc2cnccc2n1C1CCCCC1 | 69 | 61.4% (inactive) | 29.5% (active) | -7.08 | -0.155 (inactive) | -0.857 (inactive) | 3.5 | 0.0658 (inactive) | -0.002 (inactive) | -0.132 (inactive) | -0.207
22 | CS(=O)(=O)CCNCc1ccc(-c2ccc3ncnc(Nc4ccc(OCc5ccccc5)cc4)c3c2)o1 | 63.9 | 59.1% (inactive) | 74.5% (inactive) | -1.54 | 0.41 (inactive) | -0.003 (inactive) | 6.5 | 0.116 (inactive) | 0.006 (inactive) | 0.5 (inactive) | -0.312
23 | NS(=O)(=O)c1ccc(N=Nc2c(=O)[nH]c3ccc4[nH]cccc4c23)cc1 | 108 | 91% (inactive) | 144% (active) | 1.98 | 1.48 (inactive) | -1.63 (inactive) | 1.5 | 0.0128 (inactive) | -0.0065 (inactive) | 2.43 (active) | 0.199
24 | COc1cc2c(cc1Nc1nc(N3CCc4ccccc43)c3cc[nH]c3n1)N(C(=O)CN(C)C)CC2 | 75 | 160% (inactive) | 104% (inactive) | 0.675 | 0.56 (inactive) | 0.168 (inactive) | 16.5 | 1.27 (inactive) | -0.0105 (inactive) | -0.598 | 2.39
25 | O=S1CCN(Cc2ccc(-c3ccc4ncnc(Nc5ccc(OCc6ccccc6)c(F)c5)c4c3)o2)CC1 | 81.6 | 112% (inactive) | 77.5% (inactive) | -1.04 | -0.505 (inactive) | 0.693 (inactive) | 2.5 | 0.0418 (inactive) | 0.012 (inactive) | -0.335 (inactive) | -0.276
26 | Cc1ccc2c(-c3ccnc(Nc4cccc(C(F)(F)F)c4)n3)c(-c3ccccc3)nn2n1 | 84.8 | 47.5% (inactive) | 89.5% (inactive) | -3.32 | -0.495 (inactive) | -1.57 (inactive) | 2.5 | 0.0663 (inactive) | -0.0065 (inactive) | 0.907 (inactive) | -0.257
27 | CN(C)C(=O)O[C@@H]1CN[C@@H](C#Cc2cc3ncnc(Nc4ccc(OCc5cccc(F)c5)c(Cl)c4)c3s2)C1 | 108 | 112% (inactive) | 87% (inactive) | -0.155 | 0.705 (inactive) | -0.722 (inactive) | 4 | 0.0417 (inactive) | -0.0055 (inactive) | 0.394 (inactive) | -0.329
28 | COc1ccc(-c2coc3ncnc(N)c23)cc1 | 92.2 | 116% (inactive) | 84% (inactive) | -0.765 | 0.065 (inactive) | -0.443 (inactive) | 4 | 0.227 (inactive) | 0.002 (inactive) | -0.507 (inactive) | -0.245
29 | CCS(=O)(=O)c1ccc(OC)c(Nc2nccc(N(C)c3ccc4c(C)[nH]nc4c3)n2)c1 | 95.1 | 145% (inactive) | 92% (inactive) | -0.36 | -0.175 (inactive) | 2.99 (inactive) | 2.5 | 0.0751 (inactive) | -0.01 (inactive) | 1.33 (inactive) | 0.00494
